The values below come from PubChem BioAssay.

Activity calls are given as the source filed them.

The test system of assay [1] is PRMT1 (protein arginine N-methyltransferase 1). Kind of assay: PRMT1 binders on small-molecule microarrays, primary screen, biochemical, small-molecule microarray, 635 nm fluorescence (AID 1088).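 Also: binding of Prmt1 protein to compounds spotted on small-molecule microarray slides.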 As to conditions: small-molecule microarray binding, higher = more signal.
A short description of assay [2]: yeast growth modulation, basal conditions, primary screen, YJM789 clinical isolate, OD600, 24 h (AID 1089).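 Also: growth of clinical yeast isolate S. cerevisiae YJM 789 seeded 1000 cells per well; test concentration not given here.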 As to conditions: S. cerevisiae YJM789 growth, higher = more signal, called active from +8 up or from −8 down.
Assay [3] can be described thus: fission yeast growth modulation, primary screen, strain 972, OD600, 24 h, no modulator (AID 1090).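 Also: basal condition with compound alone and no growth modifier present; test concentration not given here.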 As to conditions: S. pombe 972 growth, higher = more signal, called active from +8 up or from −8 down.
A short description of assay [4]: S. cerevisiae growth modulation with rapamycin, primary screen, strain BY4716, OD600, 96 h (AID 1091). Also: test concentration not given here. As to conditions: higher = more signal, called active from +8 up or from −8 down.
Assay [5] has as its target Torsin-1A-interacting protein 2 (Homo sapiens) (UniProt Q8NFQ8). The experiment in a line: LULL1 binders on small-molecule microarray, primary screen, cell lysate, human LULL1 lysate, 635/667 nm fluorescence (AID 1092).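 Also: probe is lysate of COS7 cells overexpressing human LULL1; score merges per-feature 667 nm fluorescence with signal-to-noise.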 The conditions noted are these: hLULL1 lysate binding, 635 nm fluorescence, higher = more signal.
Assay [6] in a line: E. coli growth modulation, two-sided OD650, primary screen, E. coli filamentation project, strain DRC41, 24 h (AID 1093).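 Also: MC1000 strain lacking acrAB efflux and sulA so SOS filamentation is blocked; test concentration not given here.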 As to conditions: OD650, 24 h, higher = more signal, called active from +8 up or from −8 down.
The nature of assay [7]: small-molecule microarray binders of probe aLefty2, primary screen, biochemical, biotinylated probe, 635/667 nm fluorescence (AID 1094).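 Also: score merges spot fluorescence near 667 nm with spot signal-to-noise ratio.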 As to conditions: higher = more signal.
The test system of assay [8] is Noggin (protein binding on small-molecule microarray). The experiment in a line: Noggin binders on small-molecule microarray, primary screen, biochemical, 635/667 nm fluorescence (AID 1095).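 Also: score merges 667 nm feature fluorescence with signal to noise over triplicate slides.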 As to conditions: 635 nm fluorescence, higher = more signal.
Assay [9] addresses Neurogenic locus notch homolog protein 3 (Homo sapiens) (UniProt Q9UM47). The experiment in a line: NOTCH3 binders on small-molecule microarray, primary screen, biochemical, 635/667 nm fluorescence (AID 1096). The conditions noted are these: NOTCH3 binding, 635 nm fluorescence, higher = more signal.
The nature of assay [10]: small-molecule microarray binders of probe aEGFR, primary screen, biochemical, biotinylated probe, 635/667 nm fluorescence (AID 1097).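 Also: probe is a biotinylated anti-EGFR antibody binding compounds printed on slides; score combines fluorescence near 667 nm and signal to noise of each spot.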 As to conditions: higher = more signal.
Assay [11] relates to Plasmodium falciparum Sir2 (PF13_0152, Sir2A). The experiment in a line: pfSir2 binders on small-molecule microarrays, primary screen, biochemical, small-molecule microarray, 635 nm fluorescence (AID 1098).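 Also: score merges spot fluorescence intensity with its signal-to-noise ratio.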 The conditions noted are these: small-molecule microarray binding, fluorescence 635 nm; higher = more signal.
Assay [12] is described as follows: small-molecule microarray binders of probe aDKK1, primary screen, biochemical, biotinylated probe, 635/667 nm fluorescence (AID 1099).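 Also: score merges 667nm spot fluorescence with signal to noise across triplicate slides; reference of the scale not given here.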 As to conditions: higher = more signal.
Assay [13] is described as follows: small-molecule microarray binders of probe aCHRDL2, primary screen, biochemical, biotinylated probe, 635/667 nm fluorescence (AID 1100). The conditions noted are these: higher = more signal.
A short description of assay [14]: splicing luciferase reporter signal modulators, primary screen, spliceosome inhibition project, cell-based, HEK293, splice +/- reporter (AID 1101).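 Also: HEK293 cells carrying a splicing-competent luciferase reporter gene; test concentration not given here.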 The conditions noted are these: luminescence, 24 h, higher = more signal, called active from +8 up or from −8 down. For orientation: Reporter assays use an easily measured gene product as a stand-in for the process of interest.

For assay [15], the target named is Fibroblast growth factor 10 (Homo sapiens) (UniProt O15520). Kind of assay: FGF10 binders on small-molecule microarrays, primary screen, biochemical, small-molecule microarray, 635 nm fluorescence (AID 1102). As to conditions: FGF10 binding, fluorescence 635 nm, higher = more signal.
Assay [16] deals with glycogen synthase kinase-3 (GSK3A per assay name; protocol says GSK3B). The experiment in a line: GSK3 binders on small-molecule microarrays, primary screen, biochemical, small-molecule microarray, 635 nm fluorescence, GSK3A (AID 1103). Also: the record names both GSK3A and GSK3B. The conditions noted are these: small-molecule microarray binding, fluorescence 635 nm; higher = more signal.
In assay [17] the target is Epidermal growth factor receptor (Homo sapiens) (UniProt P00533). The experiment in a line: EGFR binders on small-molecule microarrays, primary screen, biochemical, small-molecule microarray, 635 nm fluorescence (AID 1104).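 Also: score merges 667 nm emission intensity with spot signal to noise over triplicate slides.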 As to conditions: EGFR binding, higher = more signal.
Assay [18] deals with Follistatin-related protein 3 (Homo sapiens) (UniProt O95633). Kind of assay: FSTL3 binders on small-molecule microarrays, primary screen, biochemical, small-molecule microarray, 635 nm fluorescence (AID 1105).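 Also: score merges emission near 667 nm and signal to noise per printed spot across three slides.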 The conditions noted are these: FSTL3 binding, higher = more signal.
Assay [19] has as its target Dickkopf-related protein 1 (Homo sapiens) (UniProt O94907). Kind of assay: DKK1 binders on small-molecule microarrays, primary screen, biochemical, small-molecule microarray, 635 nm fluorescence scan (AID 1106).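 Also: score merges emission near 667 nm with signal to noise over three replicate slides.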 The conditions noted are these: DKK1 binding, higher = more signal.
In assay [20] the test system is Inhibin beta A chain (activin A). The experiment in a line: INHBA (activin A) binders on microarrays, primary screen, biochemical, small-molecule microarray, 635 nm fluorescence scan (AID 1107).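 Also: mouse activin A protein probed at 4.33 µg/mL on printed slides; score merges bound-protein fluorescence near 667 nm with spot signal-to-noise.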 The conditions noted are these: small-molecule microarray binding, higher = more signal.

Sequence of Dickkopf-related protein 1 (Homo sapiens) (O94907 whole entry, looked up): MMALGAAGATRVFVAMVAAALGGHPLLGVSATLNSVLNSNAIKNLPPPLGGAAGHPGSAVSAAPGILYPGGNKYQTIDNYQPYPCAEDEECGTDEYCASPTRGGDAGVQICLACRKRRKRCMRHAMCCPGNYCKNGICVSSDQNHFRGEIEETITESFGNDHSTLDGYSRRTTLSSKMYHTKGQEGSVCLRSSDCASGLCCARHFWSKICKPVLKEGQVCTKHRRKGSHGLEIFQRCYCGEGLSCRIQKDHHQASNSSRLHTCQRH
Sequence of Epidermal growth factor receptor (Homo sapiens) (P00533 whole entry, looked up): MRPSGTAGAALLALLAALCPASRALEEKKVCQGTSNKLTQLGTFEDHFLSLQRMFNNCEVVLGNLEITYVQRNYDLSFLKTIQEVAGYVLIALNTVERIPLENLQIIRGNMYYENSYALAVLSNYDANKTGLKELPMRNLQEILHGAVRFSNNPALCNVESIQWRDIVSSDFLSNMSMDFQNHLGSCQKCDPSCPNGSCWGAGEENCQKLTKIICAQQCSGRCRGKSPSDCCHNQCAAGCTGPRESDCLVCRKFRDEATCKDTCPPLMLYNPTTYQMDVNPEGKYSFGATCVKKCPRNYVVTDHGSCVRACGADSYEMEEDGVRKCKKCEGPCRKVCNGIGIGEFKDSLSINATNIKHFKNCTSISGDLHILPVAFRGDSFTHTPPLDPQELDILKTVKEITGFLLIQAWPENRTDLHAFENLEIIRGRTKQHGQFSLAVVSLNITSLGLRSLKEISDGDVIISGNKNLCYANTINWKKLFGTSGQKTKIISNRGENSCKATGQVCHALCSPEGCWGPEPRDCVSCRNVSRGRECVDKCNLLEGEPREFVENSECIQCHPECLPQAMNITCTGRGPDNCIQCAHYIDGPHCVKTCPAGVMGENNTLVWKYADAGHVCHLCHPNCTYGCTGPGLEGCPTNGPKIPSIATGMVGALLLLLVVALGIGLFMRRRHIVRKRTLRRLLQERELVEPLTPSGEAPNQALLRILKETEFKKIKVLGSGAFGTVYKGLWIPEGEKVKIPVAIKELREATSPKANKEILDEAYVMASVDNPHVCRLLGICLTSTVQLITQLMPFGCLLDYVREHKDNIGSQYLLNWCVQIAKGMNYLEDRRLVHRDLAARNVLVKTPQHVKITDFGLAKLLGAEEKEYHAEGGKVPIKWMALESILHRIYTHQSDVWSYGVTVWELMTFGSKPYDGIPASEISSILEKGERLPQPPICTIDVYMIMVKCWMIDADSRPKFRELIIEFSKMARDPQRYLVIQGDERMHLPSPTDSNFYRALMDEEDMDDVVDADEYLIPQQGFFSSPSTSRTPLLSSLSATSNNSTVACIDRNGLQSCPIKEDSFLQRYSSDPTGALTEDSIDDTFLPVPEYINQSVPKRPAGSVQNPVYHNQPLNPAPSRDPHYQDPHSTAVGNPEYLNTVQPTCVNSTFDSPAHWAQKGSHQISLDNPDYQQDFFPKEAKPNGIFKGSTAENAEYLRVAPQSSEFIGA
Sequence of Neurogenic locus notch homolog protein 3 (Homo sapiens) (Q9UM47 whole entry, looked up): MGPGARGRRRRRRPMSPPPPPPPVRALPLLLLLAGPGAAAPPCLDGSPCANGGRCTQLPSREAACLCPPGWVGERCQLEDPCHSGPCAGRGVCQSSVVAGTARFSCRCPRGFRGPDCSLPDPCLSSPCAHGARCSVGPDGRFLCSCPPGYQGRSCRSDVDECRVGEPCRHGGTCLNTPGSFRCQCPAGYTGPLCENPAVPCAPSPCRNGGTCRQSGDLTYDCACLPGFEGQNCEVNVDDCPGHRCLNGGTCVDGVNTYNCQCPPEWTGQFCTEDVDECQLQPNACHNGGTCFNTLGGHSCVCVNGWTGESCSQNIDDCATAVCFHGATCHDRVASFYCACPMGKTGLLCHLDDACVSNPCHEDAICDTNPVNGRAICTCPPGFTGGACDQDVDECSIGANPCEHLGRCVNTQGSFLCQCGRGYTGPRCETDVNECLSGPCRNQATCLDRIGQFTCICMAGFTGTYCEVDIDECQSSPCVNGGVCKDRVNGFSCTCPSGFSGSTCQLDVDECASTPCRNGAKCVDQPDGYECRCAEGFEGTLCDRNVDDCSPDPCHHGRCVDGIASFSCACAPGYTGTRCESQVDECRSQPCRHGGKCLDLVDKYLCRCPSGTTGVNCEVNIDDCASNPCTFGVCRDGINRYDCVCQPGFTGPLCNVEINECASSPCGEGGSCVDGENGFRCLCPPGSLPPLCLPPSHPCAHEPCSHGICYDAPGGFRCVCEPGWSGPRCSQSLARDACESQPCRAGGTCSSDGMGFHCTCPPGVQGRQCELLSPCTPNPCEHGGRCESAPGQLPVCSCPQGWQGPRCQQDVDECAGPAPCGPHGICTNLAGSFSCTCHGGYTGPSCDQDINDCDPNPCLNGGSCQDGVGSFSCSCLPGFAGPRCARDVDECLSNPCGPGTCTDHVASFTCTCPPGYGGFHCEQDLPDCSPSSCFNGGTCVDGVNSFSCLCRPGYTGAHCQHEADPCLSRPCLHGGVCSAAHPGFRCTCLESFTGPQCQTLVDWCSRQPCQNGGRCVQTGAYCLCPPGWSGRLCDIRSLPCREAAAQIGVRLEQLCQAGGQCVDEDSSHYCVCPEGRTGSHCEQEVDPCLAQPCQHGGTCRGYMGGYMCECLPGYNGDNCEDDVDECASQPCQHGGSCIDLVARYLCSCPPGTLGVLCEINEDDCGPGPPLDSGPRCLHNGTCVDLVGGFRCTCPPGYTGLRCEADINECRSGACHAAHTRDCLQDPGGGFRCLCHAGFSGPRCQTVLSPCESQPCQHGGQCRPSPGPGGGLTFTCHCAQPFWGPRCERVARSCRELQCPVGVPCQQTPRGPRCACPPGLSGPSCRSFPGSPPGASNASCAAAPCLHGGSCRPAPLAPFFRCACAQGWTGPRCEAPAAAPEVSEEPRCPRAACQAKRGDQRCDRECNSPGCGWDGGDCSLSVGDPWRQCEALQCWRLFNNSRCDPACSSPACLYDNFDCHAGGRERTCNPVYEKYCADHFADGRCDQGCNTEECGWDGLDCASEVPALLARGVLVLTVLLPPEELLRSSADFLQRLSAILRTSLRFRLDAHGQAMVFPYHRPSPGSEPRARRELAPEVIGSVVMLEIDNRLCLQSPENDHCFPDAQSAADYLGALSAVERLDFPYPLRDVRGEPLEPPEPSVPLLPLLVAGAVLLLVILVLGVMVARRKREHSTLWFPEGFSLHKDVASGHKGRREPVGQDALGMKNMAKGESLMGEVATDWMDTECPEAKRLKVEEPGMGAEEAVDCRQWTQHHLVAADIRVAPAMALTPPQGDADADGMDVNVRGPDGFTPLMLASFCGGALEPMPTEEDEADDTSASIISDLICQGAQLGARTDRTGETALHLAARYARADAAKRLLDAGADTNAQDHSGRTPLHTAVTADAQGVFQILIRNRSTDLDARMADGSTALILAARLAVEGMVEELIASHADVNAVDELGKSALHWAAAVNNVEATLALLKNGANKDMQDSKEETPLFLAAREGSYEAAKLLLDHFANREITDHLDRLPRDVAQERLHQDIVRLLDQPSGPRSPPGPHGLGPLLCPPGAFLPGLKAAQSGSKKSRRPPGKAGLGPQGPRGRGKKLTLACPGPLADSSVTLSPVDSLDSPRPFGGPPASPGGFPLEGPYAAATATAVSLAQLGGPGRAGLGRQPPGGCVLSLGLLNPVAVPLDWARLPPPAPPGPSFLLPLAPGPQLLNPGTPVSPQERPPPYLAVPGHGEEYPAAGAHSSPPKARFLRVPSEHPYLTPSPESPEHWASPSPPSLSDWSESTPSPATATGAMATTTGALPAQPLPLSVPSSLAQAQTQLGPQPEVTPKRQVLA
Sequence of Fibroblast growth factor 10 (Homo sapiens) (O15520 whole entry, looked up): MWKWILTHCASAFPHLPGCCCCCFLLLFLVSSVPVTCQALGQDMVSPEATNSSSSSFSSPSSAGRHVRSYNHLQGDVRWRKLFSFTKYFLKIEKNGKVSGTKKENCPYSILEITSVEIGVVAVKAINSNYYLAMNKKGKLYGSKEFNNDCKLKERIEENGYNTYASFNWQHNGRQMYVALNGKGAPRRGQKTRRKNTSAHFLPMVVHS
Sequence of Torsin-1A-interacting protein 2 (Homo sapiens) (Q8NFQ8 whole entry, looked up): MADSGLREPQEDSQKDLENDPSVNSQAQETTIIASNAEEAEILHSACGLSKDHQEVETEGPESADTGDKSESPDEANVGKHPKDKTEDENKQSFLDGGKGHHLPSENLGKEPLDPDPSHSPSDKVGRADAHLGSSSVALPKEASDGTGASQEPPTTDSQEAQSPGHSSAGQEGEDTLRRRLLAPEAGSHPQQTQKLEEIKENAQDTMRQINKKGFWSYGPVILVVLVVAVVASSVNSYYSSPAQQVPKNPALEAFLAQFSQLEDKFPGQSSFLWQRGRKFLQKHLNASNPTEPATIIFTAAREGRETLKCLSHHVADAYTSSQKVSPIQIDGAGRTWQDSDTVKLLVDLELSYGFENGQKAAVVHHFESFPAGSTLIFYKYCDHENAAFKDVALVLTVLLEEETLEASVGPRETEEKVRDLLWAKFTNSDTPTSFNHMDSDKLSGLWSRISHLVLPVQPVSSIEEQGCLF
Sequence of Follistatin-related protein 3 (Homo sapiens) (O95633 whole entry, looked up): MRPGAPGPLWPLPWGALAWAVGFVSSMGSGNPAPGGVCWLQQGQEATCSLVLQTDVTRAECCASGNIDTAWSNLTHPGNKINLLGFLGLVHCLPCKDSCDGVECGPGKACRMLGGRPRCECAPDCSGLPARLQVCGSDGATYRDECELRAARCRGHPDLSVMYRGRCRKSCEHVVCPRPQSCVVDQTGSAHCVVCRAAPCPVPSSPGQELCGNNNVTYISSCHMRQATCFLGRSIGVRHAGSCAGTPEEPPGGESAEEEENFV

For the molecule `CC(=O)OC[C@H]1O[C@H](CCON=C(C)CCC(=O)OC[C@H]2O[C@H](C#Cc3ccccc3)C=C[C@@H]2Oc2ccc(C)cc2)C=C[C@@H]1OC(C)=O`, the composite z-score in [1] is 0.269; in assay [5] it was 0.719; in [7], -0.181; in assay [8] it was 0.465; in assay [9], -0.0894; in [10], 0.0567. Further, the composite z-score in assay [11] is 0.825; in assay [12], -0.304; in assay [13] it was -0.632; in assay [15], 0.167; in assay [16], -0.219; in [17], 0.259. Besides, the results for the composite z-score in assay [18], in assay [19] and in assay [20] were 0.521, 0.495 and 0.659, respectively. Further, the z-score in assay [2] was -0.465 (inactive); in assay [3] it was -0.0797 (inactive); in [4] it was -0.579 (inactive); in assay [6], 0.554 (inactive); in assay [14] it was -0.35 (inactive).
Take `COCCCNC(=O)[C@@]1(Sc2ccc(C)cc2)CC(=O)N(Cc2ccccc2)[C@@H]1c1ccc(CO)cc1I`: the composite z-score is 0.785 in [1]; 0.936 in assay [5]; 0.556 in [7]; -1.53 in [8]; -1 in [9]; 0.0097 in assay [10]. For the same molecule, the composite z-score in assay [11] is 0.179; in assay [12], 0.996; in [13] it was 1.31; in assay [15], -0.144; in assay [16], -0.969; in [17] it was -1.28. The results for the composite z-score in assay [18], in [19] and in assay [20] were -0.238, -1.4 and 1.12, respectively. Further, the z-score in [2] is -1.69 (inactive); in assay [3] it was -2.82 (inactive); in assay [4], 0.999 (inactive); in assay [6], 0.248 (inactive); in assay [14], -0.606 (inactive).
Consider `CCN1C(=O)[C@H]2[C@H]3[C@H](O)[C@H](O)CC(=NOC(C)CN4CCCCc5nc(C)c(C)cc54)[C@@H]3CC[C@H]2C1=O` (stereo not given in full), for which the composite z-score was 0.708 in assay [1]; -0.414 in assay [5]; -0.0977 in [7]; 0.732 in assay [8]; 0.398 in assay [9]; 0.126 in assay [10]. Besides, the composite z-score in assay [11] is 0.438; in assay [12], -0.206; in [13], -0.667; in assay [15], 0.471; in assay [16], 0.606; in assay [17], 0.78. Also, the composite z-score is 0.756 in assay [18], 0.78 in assay [19] and 0.834 in [20]. Further, the z-score in assay [2] is 0.12 (inactive); in assay [3] it was 0.634 (inactive); in assay [4], 0.403 (inactive); in assay [6], 1.03 (inactive); in assay [14] it was 0.279 (inactive).
Take `CN(C)C(=O)[C@@]1(Cc2ccccc2)N=C(c2ccc(OCCCO)cc2)O[C@H]1c1ccccc1CN=[N+]=[N-]`: the composite z-score amounted to 1.56 in assay [1]; 3.17 in [5]; 0.578 in [7]; 0.801 in assay [8]; 0.969 in [9]; 0.361 in [10]. Further, the composite z-score is 1.2 in [11]; 1.44 in assay [12]; 1.35 in [13]; 1.47 in assay [15]; 0.777 in [16]; -0.194 in [17]. Moreover, the composite z-score is 0.732 in assay [18], 0.0591 in assay [19] and 0.784 in [20]. For the same molecule, the z-score in [2] is -1.88 (inactive); in assay [3], -0.31 (inactive); in [4] it was 0.477 (inactive); in assay [6], 0.73 (inactive); in [14], 0.32 (inactive).
As to `C=COC[C@H]1CN2[C@@H](CC[C@@H](C)[C@@H]2c2ccc(Br)cc2)C(=O)O1`, the composite z-score in [1] was 1.4; in assay [5], 1.99; in assay [7] it was -0.155; in assay [8], 0.372; in assay [9] it was 0.521; in [10], 0.0402. The composite z-score was 0.729 in assay [11]; -0.41 in assay [12]; -0.601 in assay [13]; 0.273 in [15]; 0.665 in [16]; 0.498 in assay [17]. The composite z-score was 0.694 in [18], 0.928 in assay [19] and 0.611 in assay [20]. For the same molecule, the z-score in assay [2] was -2.69 (inactive); in assay [3], -4.68 (inactive); in [4], -1.52 (inactive); in assay [6], -0.0786 (inactive); in assay [14], -1.09 (inactive).
